This is part of a sample that, as a whole, favours compounds with a hit. Of some 83,000 tested, about 20% had one in any assay.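 Testing used 96-well plates and a 48-hour single-concentration exposure. Example: -40 means 40% of the starting cells died.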 Unmarked numbers belong to inactive results. The source made the active and inactive calls. Rule for the calls: active = growth percent below 10; inactive = the rest.
system: PC-3 prostate; experiment: NCI-60 one-dose screen, 48 h (100 = growth as untreated, 0 = no growth, -100 = all killed); conditions: 10 µM unless noted

**Q.** With `CC1(C)OC2COC3(C(=O)O)OC(C)(C)OC3C2O1` (stereo unspecified) as the compound, how does the growth read?
**A.** 100%

**Q.** With `Cc1ccc(Cn2c(-c3cccs3)nc3ccccc32)cc1` as the compound, how does the growth read?
**A.** 72.2%

**Q.** How did the growth turn out when `COc1cc2c(cc1OC)C1(C)N(CC2)C(=O)OC1(C)C` (stereo unspecified) was run?
**A.** 97.3%

**Q.** With `Cc1cc(-c2ccccc2)c(C)n1Cc1ccc(Cl)cc1` as the compound, how does the growth read?
**A.** 57.3%

**Q.** For `CCN(Cc1ccccc1)c1ccc(SC#N)cc1`, which growth is on record?
**A.** 30.5%

**Q.** `O=C1Nc2ccc(Br)cc2C1=N/C=c1\[nH]c(=O)/c(=C/c2ccc(Cl)cc2)s1` was tested. Which growth did it give?
**A.** 92%

**Q.** `COc1ccc(-c2nc(-c3ccccc3)c(-c3ccccc3)n2C2CC2)cc1OC1CCCCC1` was tested. Which growth did it give?
**A.** 43.4%

**Q.** `CC(=O)Nc1ccc(S(=O)(=O)N2C(=O)CCC2C(=O)Nc2ccccc2)cc1` (stereo unspecified) was tested. Which growth did it give?
**A.** 26.7%

**Q.** With `COc1cc(CNC(=O)CCSc2nc3ccccc3c(=O)n2Cc2cc(OC)c(OC)c(OC)c2)cc(OC)c1OC` as the compound, how does the growth read?
**A.** 49.5%

**Q.** `O=C(CN1CCN(c2cc3c(cc2F)c(=O)c(C(=O)O)cn3C2CC2)CC1)Nc1ccc(C(=O)/C=C/c2ccccc2)cc1` was tested. Which growth did it give?
**A.** 55.2%

**Q.** For `CC(C)N(Cc1ccc(CN(C(=O)CCl)C(C)C)cc1)C(=O)CCl`, which growth is on record?
**A.** 29.7%

**Q.** `COc1ccc(/C=C/c2cc(N3CCOCC3)c3cc(F)c(F)cc3n2)cc1OC` was tested. Which growth did it give?
**A.** 38.7%

**Q.** For `COc1cccc(-n2cc(-c3nc(Cl)c4ccccc4n3)nn2)c1`, which growth is on record?
**A.** 97.5%

**Q.** With `CCNC(=O)C1CCCN1C(=O)C(CCCN=C(N)N)NC(=O)C(CC(C)C)NC(=O)C(CC(C)C)NC(=O)C(Cc1ccc(O)cc1)NC(=O)C(CO)NC(=O)C(Cc1c[nH]c2ccccc12)NC(=O)C(Cc1cnc[nH]1)NC(=O)C1CCC(=O)N1` (stereo unspecified) as the compound, how does the growth read?
**A.** 81.8%

**Q.** How did the growth turn out when `Nc1c(C(=O)Nc2cccc(Cl)c2Cl)sc2nc3c(cc12)C(=O)CCC3` was run?
**A.** 93.7%

**Q.** How did the growth turn out when `COc1cc(C2C=C(C)N=C3SC(C)=NN32)cc(OC)c1OC` (stereo unspecified) was run?
**A.** 95.3%

**Q.** Which growth does the source give for `Nc1c(C(=O)Nc2cccc(C(F)(F)F)c2)sc2nc3c(cc12)CCCCCC3` here?
**A.** 52.4%

**Q.** `O=Nc1c(-c2c(O)[nH]c3ccc([N+](=O)[O-])cc23)[nH]c2ccc(O)cc12` was tested. Which growth did it give?
**A.** 2.12% (active)

**Q.** Which growth does the source give for `c1cc(-c2ccc3c(c2)OCO3)n2nccc2n1` here?
**A.** 93.9%

**Q.** `Nc1c(C(=O)Nc2cccc([N+](=O)[O-])c2)sc2nc3c(cc12)C(O)CCC3` (stereo unspecified) was tested. Which growth did it give?
**A.** 57.2%

**Q.** With `CCn1cc(C(=O)O)c(=O)c2cc(F)c(N3CCN(S(=O)(=O)c4ccc(Cl)cc4Cl)CC3)cc21` as the compound, how does the growth read?
**A.** 1.6% (active)

**Q.** Which growth does the source give for `CN1C(=O)[C@H]2c3c1cccc3[C@@]13NC(=O)O[C@H]1[C@H](CCC3(C)C)C2(C)C` here?
**A.** 84.6%

**Q.** With `CN1CCN(c2ccc3cc(-c4nc5ccccc5[nH]4)c(=O)oc3c2)CC1` as the compound, how does the growth read?
**A.** 83.2%

**Q.** With `Cc1ccc(Cn2c(-c3nonc3N)nc3ccccc32)cc1` as the compound, how does the growth read?
**A.** 72.2%

**Q.** For `CCc1cccc(C)c1NC(=O)c1sc2nc3c(cc2c1N)C(=O)CCC3`, which growth is on record?
**A.** 23.3%

**Q.** How did the growth turn out when `COc1cc(-c2cc(/C=C3\CCCCC3=O)[nH]n2)cc(OC)c1OC` was run?
**A.** 89.2%

**Q.** Which growth does the source give for `FC(F)(F)c1cccc(-n2nnc3cnc(Nc4ccc(N5CCCCC5)cc4)nc32)c1` here?
**A.** 50.2%

**Q.** With `Cc1ccc(OCCn2c(C)nn(-c3ccc(Cl)cc3)c2=O)cc1` as the compound, how does the growth read?
**A.** 92.4%

**Q.** With `CN1CCN(CCCOc2ccc3nc(Nc4ccc(C(F)(F)F)c(Cl)c4)ccc3c2)CC1` as the compound, how does the growth read?
**A.** 8.45% (active)

**Q.** Which growth does the source give for `COc1cc(Cn2c(SCC(=O)Nc3cc(OC)c(OC)c(OC)c3)nc3ccccc3c2=O)cc(OC)c1OC` here?
**A.** 87.7%

**Q.** Which growth does the source give for `c1ccc(CCn2nnc3c(Nc4ccc(N5CCOCC5)cc4)ncnc32)cc1` here?
**A.** 65.1%

**Q.** `CCCC1OC(c2ccc(C(C)C)cc2)OCC1CC` (stereo unspecified) was tested. Which growth did it give?
**A.** 78.7%

**Q.** With `Oc1ccc(N=Cc2ccccc2)cc1` as the compound, how does the growth read?
**A.** 68.3%

**Q.** `COc1cccc(NC(=O)c2sc3nc4c(cc3c2N)CCCC4)c1` was tested. Which growth did it give?
**A.** 19.2%

**Q.** How did the growth turn out when `Cn1cc(C=O)c2ccccc21` was run?
**A.** 83.4%

**Q.** Which growth does the source give for `O=C1CCCCN1CCCCC#Cc1ccccc1C#Cc1ccc([N+](=O)[O-])cc1` here?
**A.** 31.9%

**Q.** `O=C(c1ccncc1)N1N=C(c2ccc(Cl)cc2)CC1c1c[nH]c2ccccc12` (stereo unspecified) was tested. Which growth did it give?
**A.** 82.8%

**Q.** For `Cc1cc2c(c(=O)o1)C(c1ccc(OC(=O)N3CCOCC3)cc1)C(C#N)=C(N)O2` (stereo unspecified), which growth is on record?
**A.** 103%

system: SK-MEL-5 melanoma; experiment: as above; conditions: 10 µM unless noted

**Q.** How did the growth turn out when `CC1(C)OC2COC3(C(=O)O)OC(C)(C)OC3C2O1` (stereo unspecified) was run?
**A.** 102%

**Q.** How did the growth turn out when `Cc1ccc(Cn2c(-c3cccs3)nc3ccccc32)cc1` was run?
**A.** 82.4%

**Q.** With `COc1cc2c(cc1OC)C1(C)N(CC2)C(=O)OC1(C)C` (stereo unspecified) as the compound, how does the growth read?
**A.** 99.6%

**Q.** For `Cc1cc(-c2ccccc2)c(C)n1Cc1ccc(Cl)cc1`, which growth is on record?
**A.** 40.7%

**Q.** How did the growth turn out when `CCN(Cc1ccccc1)c1ccc(SC#N)cc1` was run?
**A.** 93.8%

**Q.** With `O=C1Nc2ccc(Br)cc2C1=N/C=c1\[nH]c(=O)/c(=C/c2ccc(Cl)cc2)s1` as the compound, how does the growth read?
**A.** 99.1%

**Q.** `COc1ccc(-c2nc(-c3ccccc3)c(-c3ccccc3)n2C2CC2)cc1OC1CCCCC1` was tested. Which growth did it give?
**A.** 36%

**Q.** Which growth does the source give for `CC(=O)Nc1ccc(S(=O)(=O)N2C(=O)CCC2C(=O)Nc2ccccc2)cc1` (stereo unspecified) here?
**A.** 20.2%

**Q.** Which growth does the source give for `COc1cc(CNC(=O)CCSc2nc3ccccc3c(=O)n2Cc2cc(OC)c(OC)c(OC)c2)cc(OC)c1OC` here?
**A.** 12.6%

**Q.** How did the growth turn out when `O=C(CN1CCN(c2cc3c(cc2F)c(=O)c(C(=O)O)cn3C2CC2)CC1)Nc1ccc(C(=O)/C=C/c2ccccc2)cc1` was run?
**A.** 13.6%

**Q.** How did the growth turn out when `CC(C)N(Cc1ccc(CN(C(=O)CCl)C(C)C)cc1)C(=O)CCl` was run?
**A.** 17.9%

**Q.** Which growth does the source give for `COc1ccc(/C=C/c2cc(N3CCOCC3)c3cc(F)c(F)cc3n2)cc1OC` here?
**A.** 26.2%

**Q.** With `COc1cccc(-n2cc(-c3nc(Cl)c4ccccc4n3)nn2)c1` as the compound, how does the growth read?
**A.** 95.1%

**Q.** For `CCNC(=O)C1CCCN1C(=O)C(CCCN=C(N)N)NC(=O)C(CC(C)C)NC(=O)C(CC(C)C)NC(=O)C(Cc1ccc(O)cc1)NC(=O)C(CO)NC(=O)C(Cc1c[nH]c2ccccc12)NC(=O)C(Cc1cnc[nH]1)NC(=O)C1CCC(=O)N1` (stereo unspecified), which growth is on record?
**A.** 95%

**Q.** How did the growth turn out when `Nc1c(C(=O)Nc2cccc(Cl)c2Cl)sc2nc3c(cc12)C(=O)CCC3` was run?
**A.** 49.8%

**Q.** For `COc1cc(C2C=C(C)N=C3SC(C)=NN32)cc(OC)c1OC` (stereo unspecified), which growth is on record?
**A.** 101%

**Q.** Which growth does the source give for `Nc1c(C(=O)Nc2cccc(C(F)(F)F)c2)sc2nc3c(cc12)CCCCCC3` here?
**A.** 25.8%

**Q.** With `O=Nc1c(-c2c(O)[nH]c3ccc([N+](=O)[O-])cc23)[nH]c2ccc(O)cc12` as the compound, how does the growth read?
**A.** -40.9% (active)

**Q.** For `c1cc(-c2ccc3c(c2)OCO3)n2nccc2n1`, which growth is on record?
**A.** 98.2%

**Q.** With `Nc1c(C(=O)Nc2cccc([N+](=O)[O-])c2)sc2nc3c(cc12)C(O)CCC3` (stereo unspecified) as the compound, how does the growth read?
**A.** 35.1%

**Q.** `CCn1cc(C(=O)O)c(=O)c2cc(F)c(N3CCN(S(=O)(=O)c4ccc(Cl)cc4Cl)CC3)cc21` was tested. Which growth did it give?
**A.** -55% (active)

**Q.** `CN1C(=O)[C@H]2c3c1cccc3[C@@]13NC(=O)O[C@H]1[C@H](CCC3(C)C)C2(C)C` was tested. Which growth did it give?
**A.** 98.1%

**Q.** How did the growth turn out when `CN1CCN(c2ccc3cc(-c4nc5ccccc5[nH]4)c(=O)oc3c2)CC1` was run?
**A.** 74.6%

**Q.** Which growth does the source give for `Cc1ccc(Cn2c(-c3nonc3N)nc3ccccc32)cc1` here?
**A.** 76.2%

**Q.** `CCc1cccc(C)c1NC(=O)c1sc2nc3c(cc2c1N)C(=O)CCC3` was tested. Which growth did it give?
**A.** 17%

**Q.** Which growth does the source give for `COc1cc(-c2cc(/C=C3\CCCCC3=O)[nH]n2)cc(OC)c1OC` here?
**A.** 92.8%

**Q.** `FC(F)(F)c1cccc(-n2nnc3cnc(Nc4ccc(N5CCCCC5)cc4)nc32)c1` was tested. Which growth did it give?
**A.** 86.7%

**Q.** With `Cc1ccc(OCCn2c(C)nn(-c3ccc(Cl)cc3)c2=O)cc1` as the compound, how does the growth read?
**A.** 109%

**Q.** `CN1CCN(CCCOc2ccc3nc(Nc4ccc(C(F)(F)F)c(Cl)c4)ccc3c2)CC1` was tested. Which growth did it give?
**A.** 34.1%

**Q.** How did the growth turn out when `COc1cc(Cn2c(SCC(=O)Nc3cc(OC)c(OC)c(OC)c3)nc3ccccc3c2=O)cc(OC)c1OC` was run?
**A.** 90.4%

**Q.** For `c1ccc(CCn2nnc3c(Nc4ccc(N5CCOCC5)cc4)ncnc32)cc1`, which growth is on record?
**A.** 81.8%

**Q.** How did the growth turn out when `CCCC1OC(c2ccc(C(C)C)cc2)OCC1CC` (stereo unspecified) was run?
**A.** 104%

**Q.** How did the growth turn out when `Oc1ccc(N=Cc2ccccc2)cc1` was run?
**A.** 83.4%

**Q.** With `COc1cccc(NC(=O)c2sc3nc4c(cc3c2N)CCCC4)c1` as the compound, how does the growth read?
**A.** 26.3%

**Q.** How did the growth turn out when `Cn1cc(C=O)c2ccccc21` was run?
**A.** 99.4%

**Q.** How did the growth turn out when `O=C1CCCCN1CCCCC#Cc1ccccc1C#Cc1ccc([N+](=O)[O-])cc1` was run?
**A.** 3.34% (active)

**Q.** `O=C(c1ccncc1)N1N=C(c2ccc(Cl)cc2)CC1c1c[nH]c2ccccc12` (stereo unspecified) was tested. Which growth did it give?
**A.** 93.3%

**Q.** For `Cc1cc2c(c(=O)o1)C(c1ccc(OC(=O)N3CCOCC3)cc1)C(C#N)=C(N)O2` (stereo unspecified), which growth is on record?
**A.** 103%

— PubChem BioAssay (NCI)
